PubChem BioAssay (NCI)
Where “and” joins values, the source holds several entries; their conditions need not be identical. Equal values may be shown once. Compounds without any hit were thinned out: in the full panel of roughly 83,000, 20% have a hit.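 How to read the values: 0–100, growth inhibition (40 = 60% inhibited); 0, no net growth; -100 to 0, cell death (-40 = 40% of starting cells died; -100 = all dead).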 Calls of active or inactive are those of the source. Rule for the calls: active = growth percent below 10; inactive = the rest.

How the values were obtained:
Assay in all cases: NCI-60 one-dose screen, 48 h (100 = growth as untreated, 0 = no growth, -100 = all killed)
OVCAR-5 ovarian = settings: 10 µM unless noted
OVCAR-4 ovarian = settings: 10 µM unless noted
SK-OV-3 ovarian = settings: 10 µM unless noted
IGROV1 ovarian = settings: 10 µM unless noted
OVCAR-3 ovarian = settings: 10 µM unless noted
HS 578T breast = settings: 10 µM unless noted
NCI/ADR-RES ovarian = settings: 10 µM unless noted
T-47D breast = settings: 10 µM unless noted
BT-549 breast = settings: 10 µM unless noted
MDA-MB-435 melanoma = settings: 10 µM unless noted
SW-620 colon = settings: 10 µM unless noted
MCF7 breast = tested on: MCF7 breast
HCT-116 colon = settings: 10 µM unless noted
HCC-2998 colon = settings: 10 µM unless noted
KM12 colon = settings: 10 µM unless noted

With CC[C@](O)(C(=O)O)c1cc2n(c(=O)c1CO)Cc1cc3ccccc3nc1-2 the growth (OVCAR-5 ovarian) was 9.24% (active), the growth (OVCAR-4 ovarian) was -19.4% (active) and the growth (SK-OV-3 ovarian) was 12.4% (inactive). For the same compound, the growth (IGROV1 ovarian) was -48.1% (active), the growth (OVCAR-3 ovarian) was -42.3% (active) and the growth (HS 578T breast) was 29.4% (inactive). The growth (NCI/ADR-RES ovarian) was 2.02% (active), the growth (T-47D breast) was -6.44% (active) and the growth (BT-549 breast) was -34.5% (active). The growth (MDA-MB-435 melanoma) was -81% (active), the growth (SW-620 colon) was -30% (active) and the growth (MCF7 breast; 10 µM) was 1.99% (active). For the same compound, the growth (HCT-116 colon) was -26.6% (active), the growth (HCC-2998 colon) was -61.6% (active) and the growth (KM12 colon) was -29.9% (active).

O=C1c2ccccc2C(=O)C(Cl)C1Cl (centres undefined) was tested, and the growth (OVCAR-5 ovarian) was 112% (inactive), the growth (OVCAR-4 ovarian) was -89% (active) and the growth (SK-OV-3 ovarian) was 99.5% (inactive). For the same compound, the growth (IGROV1 ovarian) was 78.4% (inactive), the growth (OVCAR-3 ovarian) was -75.2% (active) and the growth (NCI/ADR-RES ovarian) was 86.5% (inactive). The growth (T-47D breast) was -38% (active), the growth (BT-549 breast) was 78.5% (inactive) and the growth (MDA-MB-435 melanoma) was 95.9% (inactive). For the same compound, the growth (MCF7 breast; 10 µM) was -62.2% (active), the growth (HCT-116 colon) was -95.7% (active) and the growth (HCC-2998 colon) was 111% (inactive). The growth (KM12 colon) was 56.8% (inactive).

In the case of CC(=O)O[C@H]1C[C@@H]2OC3C=C(C)CCC3(C)[C@@]1(C)[C@@]21CO1 (some centres undefined), the growth (OVCAR-5 ovarian) is reported as 6.22% (active) and 5.12% (active), the growth (OVCAR-4 ovarian) is reported as -5.17% (active) and -15.1% (active) and the growth (SK-OV-3 ovarian) is reported as 5.54% (active) and -8.41% (active). For the same compound, the growth (IGROV1 ovarian) was -12.6% (active) and -11.8% (active), the growth (OVCAR-3 ovarian) was -17.6% (active) and -41.3% (active) and the growth (HS 578T breast) was -6.29% (active). The growth (NCI/ADR-RES ovarian) was -14% (active) and -10.5% (active), the growth (T-47D breast) was -4.55% (active) and -14.4% (active) and the growth (BT-549 breast) was -28.8% (active) and -11.6% (active). For the same compound, the growth (MDA-MB-435 melanoma) was -21.1% (active) and -27.5% (active), the growth (SW-620 colon) was 0.513% (active) and -7.31% (active) and the growth (MCF7 breast; 10 µM) was -0.46% (active) and -15% (active). The growth (HCT-116 colon) was -22.5% (active) and -18.6% (active), the growth (HCC-2998 colon) was -27.6% (active) and -20.3% (active) and the growth (KM12 colon) was -21.9% (active) and -43% (active).

In the case of Cc1c(N)nc([C@H](CC(N)=O)NC[C@H](N)C(N)=O)nc1C(=O)N[C@H](C(=O)N[C@H](C)[C@@H](O)[C@H](C)C(=O)N[C@H](C(=O)NCCc1nc(-c2nc(C(=O)NCCC[S+](C)C)cs2)cs1)[C@@H](C)O)C(OC1OC(CO)C(O)C(O)C1OC1OC(CO)C(O)C(OC(N)=O)C1O)c1cnc[nH]1 (some centres undefined), the growth (OVCAR-5 ovarian) is reported as 59.5% [2.5 µM] (inactive), the growth (OVCAR-4 ovarian) is reported as 104% [2.5 µM] (inactive) and the growth (SK-OV-3 ovarian) is reported as 98% [2.5 µM] (inactive). For the same compound, the growth (IGROV1 ovarian) was 42.3% [2.5 µM] (inactive), the growth (OVCAR-3 ovarian) was 83.5% [2.5 µM] (inactive) and the growth (HS 578T breast) was -2.02% [2.5 µM] (active). For the same compound, the growth (NCI/ADR-RES ovarian) was 39.3% [2.5 µM] (inactive), the growth (T-47D breast) was 92.2% [2.5 µM] (inactive) and the growth (BT-549 breast) was 54% [2.5 µM] (inactive). The growth (MDA-MB-435 melanoma) was 85.1% [2.5 µM] (inactive), the growth (SW-620 colon) was 83.4% [2.5 µM] (inactive) and the growth (MCF7 breast; 2.5 µM) was 52.9% (inactive). For the same compound, the growth (MCF7 breast; 25 µM) was 15.6% (inactive) and 0.932% (active), the growth (HCT-116 colon) was 34.2% [2.5 µM] (inactive) and the growth (HCC-2998 colon) was 5.84% [2.5 µM] (active). For the same compound, the growth (KM12 colon) was 80.9% [2.5 µM] (inactive).

In the case of CC[C@@]1(O)C(=O)OCc2c1cc1n(c2=O)Cc2cc3ccccc3nc2-1, the growth (OVCAR-5 ovarian) is reported as -1.11% (active), the growth (OVCAR-4 ovarian) is reported as -36.2% (active) and the growth (SK-OV-3 ovarian) is reported as 7.05% (active). The growth (IGROV1 ovarian) was -62.2% (active), the growth (OVCAR-3 ovarian) was -34% (active) and the growth (HS 578T breast) was 22.6% (inactive). The growth (NCI/ADR-RES ovarian) was -2.49% (active), the growth (T-47D breast) was -7.95% (active) and the growth (BT-549 breast) was -39.9% (active). The growth (MDA-MB-435 melanoma) was -81.5% (active), the growth (SW-620 colon) was -1.68% (active) and the growth (MCF7 breast; 10 µM) was 2.07% (active). For the same compound, the growth (HCT-116 colon) was -12.5% (active), the growth (HCC-2998 colon) was -73.8% (active) and the growth (KM12 colon) was -42.1% (active).

C[C@]12CC[C@H](O)CC1=CC[C@@H]1[C@@H]2CC[C@]2(C)C(=O)CC[C@@H]12 was tested, and the growth (OVCAR-5 ovarian) was 92.3% (inactive), the growth (OVCAR-4 ovarian) was 95.3% (inactive) and the growth (SK-OV-3 ovarian) was 116% (inactive). For the same compound, the growth (IGROV1 ovarian) was 80.5% (inactive), the growth (OVCAR-3 ovarian) was 90.6% (inactive) and the growth (HS 578T breast) was 130% (inactive). For the same compound, the growth (NCI/ADR-RES ovarian) was 99.1% (inactive), the growth (T-47D breast) was 96.4% (inactive) and the growth (BT-549 breast) was 98.3% (inactive). The growth (MDA-MB-435 melanoma) was 90.3% (inactive), the growth (SW-620 colon) was 110% (inactive) and the growth (MCF7 breast; 10 µM) was 130% (inactive). For the same compound, the growth (HCT-116 colon) was 91.6% (inactive), the growth (HCC-2998 colon) was 90.7% (inactive) and the growth (KM12 colon) was 97.1% (inactive).

CCOC(=O)C(NC(=O)C(Cc1ccc(N(CCCl)CCCl)cc1)NC(C)=O)C(C)C (centres undefined) was tested, and the growth (OVCAR-5 ovarian) was 105% (inactive), the growth (OVCAR-4 ovarian) was 96.4% (inactive) and the growth (SK-OV-3 ovarian) was 82.5% (inactive). For the same compound, the growth (IGROV1 ovarian) was 79.3% (inactive), the growth (OVCAR-3 ovarian) was 92.5% (inactive) and the growth (HS 578T breast) was 101% (inactive). The growth (NCI/ADR-RES ovarian) was 88% (inactive), the growth (T-47D breast) was 74.5% (inactive) and the growth (BT-549 breast) was 87% (inactive). The growth (MDA-MB-435 melanoma) was 101% (inactive), the growth (SW-620 colon) was 69.4% (inactive) and the growth (MCF7 breast; 10 µM) was 61.9% (inactive). For the same compound, the growth (HCT-116 colon) was 77.2% (inactive), the growth (HCC-2998 colon) was 73.2% (inactive) and the growth (KM12 colon) was 94.8% (inactive).
